Bioassay records deposited in PubChem BioAssay by several laboratories.
An excerpt weighted towards active compounds, which were near 5.3% of everything screened.
HIF act: HIF pathway transcriptional activation | AID 1910 | 300,000 tested, 0.32% active | activation, % at 7.5 µM (by protocol) | U2OS HRE-luciferase reporter, luminescence; normalized: DMSO 0%, desferrioxamine 100%;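 active = mean activation of at least 10% of the iron chelator positive control signal, with at least half of replicates also reaching 10%; inconclusive = mean and replicate majority disagree about reaching 10%; inactive = mean and most replicates under 10%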
Mot1-301 SUMO: inhibitors of SUMOylation pathway: yeast Mot1-301 growth rescue; S. cerevisiae Mot1-301 growth rescue, ATP luminescence, 38.5C; percent above DMSO median, 100 means doubled; 320,000 tested, 1% active; growth rescue, % at 18.8 µM;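 active = every valid replicate shows activation above 250% relative to neutral control wells; inactive = the rest, any valid replicate at or below 250%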
M18AAP inhibitor: blocks P. falciparum M18 aspartyl aminopeptidase | 290,000 tested, 1.2% active | AID 1822 | recombinant PfM18AAP, H-Glu-NHMec fluorogenic cleavage | inhibition, % at 7.35 µM;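 active = inhibition above the campaign mean inhibition over all tested compounds plus 3 SD, cut at about 28% in these data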
ALR inh: blocks human ALR sulfhydryl oxidase activity; P55789; purified ALR, DTT oxidation, H2O2 HRP-luminol luminescence; inhibition, % (no concentration beside the values); 290,000 tested, 3.8% active; AID 485317;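 active = mean replicate inhibition above about 79%, with every replicate also reaching it, limit read from the data; inconclusive = only one of the two criteria met; inactive = mean below limit and not every replicate reaching it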
Target sequence (P55789 whole entry, looked up): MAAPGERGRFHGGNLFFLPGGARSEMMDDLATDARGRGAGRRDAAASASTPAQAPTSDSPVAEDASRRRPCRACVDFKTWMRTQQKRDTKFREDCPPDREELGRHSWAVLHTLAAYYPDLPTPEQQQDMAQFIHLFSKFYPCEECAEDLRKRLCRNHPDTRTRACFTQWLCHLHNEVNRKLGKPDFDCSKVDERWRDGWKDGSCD
Hits are given with their value; i = inactive; ? = inconclusive; nt = not tested or not shown.

SMILES | HIF act | Mot1-301 SUMO | M18AAP inhibitor | ALR inh
CCCOC(=O)NC1C(NC(=O)OCCC)N(C)C(=O)N1C (configuration not stated) | 153 | i | i | i
COc1ccc(CCNC(=O)Cn2c(=O)n(Cc3ccco3)c(=O)c3ccc(Cl)cc32)cc1OC | i | nt | i | nt
CCC(C)(C)n1nnnc1C(c1ccc(O)cc1)N1CCc2ccccc2C1 (configuration not stated) | i | i | i | i
O=C(COC(=O)/C=C/c1ccc(S(=O)(=O)N2CCOCC2)cc1)NCc1ccc(F)cc1 | i | 306.8 | i | i
COC(=O)c1cc(N2C(=O)C3C(C2=O)C2(C)C=CC3(C)O2)ccc1Cl (configuration not stated) | i | 425.2 | i | i
COCCCNc1nc2ccccc2nc1NS(=O)(=O)c1cccc(C)c1 | i | i | i | i
COc1ccc([N+](=O)[O-])cc1NC(=O)CSc1ccc2ccccc2c1 | i | i | i | 99
COc1ccc(OCC(=O)NNc2c3ccccc3nc3ccccc23)cc1 | i | i | i | 99.6
COc1ccc(CNC(=O)c2ccc(N3CCC4(CC3)CC(c3ccc(Cl)cc3)=NO4)c(NC(=O)c3ccccc3)c2)cc1 | i | i | nt | i
Cc1ccc(OCc2n[nH]c(=S)n2-c2ccc(Cl)cc2)cc1 | i | i | i | nt
COCCC1CCCCN1Cc1cn(-c2ccccc2)nc1-c1ccc2c(c1)OCO2 (configuration not stated) | i | i | i | i
Cc1cc(C)nc(SCNC(=O)c2ccccc2)n1 | i | i | 45 | i
Cc1c([N+](=O)[O-])c(C(=O)N2CCCC2)nn1C | i | i | i | i
Cc1nc(N=Nc2ccc(O)cc2)n[nH]1 | i | i | i | 94
CC(C)(C)c1ccc(Oc2ccc(NC(=O)CCCC(=O)O)cn2)cc1 | i | i | i | 91
O=C(c1ccncc1)N1CCN(S(=O)(=O)c2ccccc2Br)CC1 | nt | i | nt | i
C=CCn1c(N)c(C(=O)NCC2CCCO2)sc1=S (configuration not stated) | i | i | i | 99
COc1cccc(-c2nc(CS(=O)(=O)CC(=O)NCc3ccccc3)c(C)o2)c1 | i | i | i | nt
O=C(CCCn1c(=S)[nH]c2cc3c(cc2c1=O)OCO3)NC1CC1 | i | i | i | i
N#C/C(=C(/O)CSc1ccccn1)c1nc2ccccc2s1 | i | nt | i | 82
CC(C)Oc1ccccc1-c1cc(C(=O)N/N=C/c2cccnc2)c2ccccc2n1 | i | i | i | i
CSc1ccc(C(=O)C2CCCN(C(=O)CCc3c(C)nn(C)c3C)C2)cc1 (configuration not stated) | i | i | i | i
CC(C)c1c(O)nc(SCC(=O)N2CCOCC2)[nH]c1=O | i | i | i | 96
COC(=O)c1cc(O)cc(OC)c1Oc1cc(C)cc(O)c1C(=O)O | nt | i | nt | nt
COc1ccc(CCNS(=O)(=O)CCNC(=O)c2ccc(OC)cc2)cc1 | i | i | nt | i
SMILES | HIF act | Mot1-301 SUMO | M18AAP inhibitor | ALR inh
CCOc1ccc(-c2nc(CSCC(=O)N3CCN(C(=O)c4ccco4)CC3)c(C)o2)cc1 | i | i | i | 99
FC(F)(F)c1cccc(NC(=S)NCCc2ccccn2)c1 | i | nt | i | 77.4
CCN(CC)S(=O)(=O)c1ccc(N/N=C/c2cccnc2)nc1 | i | i | i | i
O=C(NNS(=O)(=O)c1ccc(F)cc1)c1cc2ccccc2cc1O | i | i | i | 98
O=C(CCN1CCN(c2ccccc2F)CC1)c1ccc(Br)cc1 | i | i | i | i
O=C(CN1CC[n+]2c(-c3ccccc3)csc21)c1ccc(Br)cc1 | i | i | i | 98.4
C(=N\Nc1ncnc2ccccc12)/c1ccccc1 | i | i | i | 97.3
CC(C)c1ccc(NC2CCCN(C(=O)CCc3cn[nH]c3)C2)cc1 (configuration not stated) | i | i | i | 98.3
O=c1nc2n(c3sc4c(c13)CCCC4)C(CBr)CS2 (configuration not stated) | nt | i | i | 86.1
Cc1sc2nc(SCC(=O)N3CCOCC3)[nH]c(=O)c2c1-c1ccccc1 | i | i | i | i
Oc1c(N=Nc2ccccc2)sc2ccccc12 | i | i | i | i
COc1ccccc1Sc1nc(-c2ccccn2)ncc1OC | i | i | i | i
NNc1ccc(Cl)nn1 | i | i | 28.6 | i
O=C(O)/C=C/C(=O)Nc1ccc(Oc2ccc(NC(=O)/C=C/C(=O)O)cc2)cc1 | i | i | i | nt
O=C(O)CN(c1ccccn1)S(=O)(=O)c1ccccc1 | i | i | i | i
CCCOc1ccc(-c2cnc(N)s2)cc1 | i | i | i | 98
c1ccc(CCNc2ccc3nncn3n2)cc1 | i | i | i | i
CN(CCO)CC(O)CN(c1ccccc1)c1ccccc1 (configuration not stated) | i | i | i | 99
O=C(NC(=S)Nc1ccccc1Cl)c1ccco1 | i | 355.3 | i | i
C/C(=N\Nc1ccc(Cl)c(C(=O)O)c1)c1cc2ccccc2o1 | i | i | i | 99
Cc1ccccc1OCC(=O)N(Cc1cccs1)C1CCS(=O)(=O)C1 (configuration not stated) | i | i | i | 97
CCCN(Cc1nnc(-c2cccs2)o1)C(=O)CN1C(=O)NC2(CCCCC2C)C1=O (configuration not stated) | nt | i | nt | i
O=C(c1ccc(=O)oc1)N1CCCc2ccccc21 | i | i | i | 89
CCOC1=C/C(=C/c2c(N)n3nc(S(=O)(=O)CC)sc3nc2=O)C=CC1=O | i | i | i | 99
CCOC(=O)C1=C(c2ccccc2)NC(=O)NC1c1ccsc1 (configuration not stated) | i | i | i | i
SMILES | HIF act | Mot1-301 SUMO | M18AAP inhibitor | ALR inh
Fc1ccccc1NC(=S)NNc1ncc(C(F)(F)F)cc1Cl | i | i | 28.1 | i
NC(=S)N(c1ccccc1)c1ccccc1 | i | i | i | i
CN(C)c1ccc(/C=N/N2CCN(Cc3ccccc3Cl)CC2)cc1 | i | i | i | nt
CC(=O)c1cccc(NC(=O)NCCc2c[nH]c3ccccc23)c1 | i | i | i | i
CC(C)C(=O)Nc1ccccc1-c1nc2ccccc2[nH]c1=O | i | i | i | i
Cc1cccnc1NC(=O)c1cccc(NC(=O)CC2SC(N3CCCCC3)=NC2=O)c1 (configuration not stated) | nt | i | nt | nt
COc1ccc(CCNC(=O)CSc2nnc(-c3ccccc3)c3ccccc23)cc1OC | i | i | i | 96
O=C1OC(/C(=C\Nc2ccc(F)cc2F)[N+](=O)[O-])c2ccccc21 (configuration not stated) | i | 304 | 47 | 97
CNNC(=S)Nc1cccc(C(F)(F)F)c1 | i | i | 29.2 | i
COc1cc(NC(=O)COC(=O)c2cnccn2)c(C)cc1[N+](=O)[O-] | i | i | i | i
O=C1NCC2=C1C(c1ccccc1)Nc1ccccc1N2 (configuration not stated) | i | i | i | i
